# Experimental data reported in PubChem BioAssay (NCI).
# Compounds without any hit were thinned out: in the full panel of roughly 83,000, 20% have a hit.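 For each line, cells grew in 96-well plates with the test compound present at a single concentration for 48 hours.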 Values without a mark were called inactive. Active and inactive are the calls of the source. How the source made its calls: active means growth percent below 10; inactive means the rest.
# Columns and labels:
# Assay in all cases: NCI-60 one-dose screen, 48 h (100 = growth as untreated, 0 = no growth, -100 = all killed)
# Conditions in all cases: 10 µM unless noted
# HCT-15 colon = test system: HCT-15 colon
# HT29 colon = test system: HT29 colon
# SNB-75 CNS = test system: SNB-75 CNS
# SNB-19 CNS = test system: SNB-19 CNS
# U251 CNS = test system: U251 CNS
# PC-3 prostate = test system: PC-3 prostate
# SK-MEL-5 melanoma = test system: SK-MEL-5 melanoma
# UACC-62 melanoma = test system: UACC-62 melanoma
# LOX IMVI melanoma = test system: LOX IMVI melanoma
# SK-MEL-28 melanoma = test system: SK-MEL-28 melanoma
Structure (SMILES),growth (HCT-15 colon),growth (HT29 colon),growth (SNB-75 CNS),growth (SNB-19 CNS),growth (U251 CNS),growth (PC-3 prostate),growth (SK-MEL-5 melanoma),growth (UACC-62 melanoma),growth (LOX IMVI melanoma),growth (SK-MEL-28 melanoma)
COc1cc(/C=C/C(=O)c2cccc(Nc3nc(Nc4ccccc4)nc(Nc4ccccc4)n3)c2)cc(OC)c1OC,49.6%,48.8%,52.8%,93.9%,29.8%,24.7%,51%,64%,45.3%,68.9%
C=CCn1c(SCC(=O)Nc2ccc(C(=O)/C=C/c3ccc(Cl)cc3)cc2)nnc1-c1cc(-c2ccc(S(N)(=O)=O)cc2)nc2ccccc12,96.5%,97.4%,56%,81.4%,71.2%,71.8%,76.8%,71.9%,92.3%,92.1%
CCO/C=N/C1=C(C#N)C(c2ccc(OC)cc2)c2sc3c(F)cccc3c2O1 (stereo not given),21.3%,7.69% (active),-8.92% (active),24%,24.7%,33.3%,-22.9% (active),12.2%,32.2%,60.4%
COc1cc(C(=O)n2nc(N3CCN(C)CC3)c3cc(N)ccc32)cc(OC)c1OC,37%,86.8%,39.9%,35.2%,31.2%,50.1%,27.3%,26.2%,35.5%,65.8%
c1cnc2[nH]cc(-c3csc(-c4cn(CCCN5CCOCC5)c5ccccc45)n3)c2c1,14%,7.69% (active),20.1%,56.8%,32.9%,19.6%,38%,65.5%,30.6%,65.3%
COc1ccc(C(=O)Nc2ncc(Cc3ccc(F)cc3)s2)cc1,11.5%,9.92% (active),23.9%,31.2%,28.6%,27.6%,-4.84% (active),30.1%,20%,48.7%
CCNc1cc(-c2cccc(OC(F)(F)F)c2)nc2ccc(N3CCCC3)cc12,4.85% (active),4.79% (active),82.3%,27%,-68.3% (active),15.1%,-64.3% (active),50.7%,11.3%,30.6%
CSc1nnc(-c2cnn3c2NC(c2ccccc2)C3)n1-c1ccc(C(F)(F)F)cc1 (stereo not given),35.1%,28.4%,66.7%,66.9%,58%,46.3%,31.3%,40.3%,61.3%,71.7%
COc1cc(OC)c2sc(-c3ccc(-n4cncc4-c4ccc(OC)c(OC)c4)cc3)nc2c1,17.8%,35.1%,87.1%,67.1%,46%,27.6%,22.5%,53.4%,59.1%,71.8%
COCCn1c(-c2csc(-c3cn(C)c4ccc(OC)cc34)n2)cc2cccnc21,7.45% (active),5% (active),72.4%,85.3%,48.4%,19.2%,65.2%,82.1%,-22.6% (active),85.1%
CCOC(=O)c1cn2ncnc(Oc3ccc(NC(=O)NC4CCCCC4)c(Cl)c3)c2c1C,69.4%,81.6%,0.475% (active),66.1%,49.3%,67.7%,84.5%,80.4%,54.9%,93.9%
COc1ccc(OC)c(C(=O)/C=C/c2cc3c(c(OC)c2OC)OCO3)c1,47.3%,60.3%,52%,71.5%,50.4%,61.8%,68.4%,55.4%,47.8%,89.7%
CCCCC(=O)c1ccco1,102%,103%,86.8%,86.4%,102%,85.8%,98.8%,94.9%,99.6%,103%
c1ccc(C2=NN[C@H](c3cn(-c4ccccc4)nc3-c3ccccc3)C2)cc1,86.5%,65.2%,-32.7% (active),55%,7.2% (active),43.5%,64%,90.3%,24.4%,50.2%
O=C(OCc1ccc2cccc(O)c2n1)N1CCN(C(=O)c2cc3cc(F)ccc3[nH]2)CC1,-36.4% (active),-70.4% (active),-45.2% (active),47.1%,-87.2% (active),-43.9% (active),-79.6% (active),-93.8% (active),-91.8% (active),-91.2% (active)
O=C(COc1ccc(-c2nc3ccccc3[nH]2)cc1)N=Nc1c(O)[nH]c2ccc(Cl)cc12,93%,41.2%,103%,56.5%,-45.1% (active),25.9%,94.9%,100%,60.7%,108%
Cc1ccc(Sc2oc(-c3ccc(C)cc3)nc2[P+](c2ccccc2)(c2ccccc2)c2ccccc2)cc1,0.625% (active),1.95% (active),-23.6% (active),14%,12.9%,5.64% (active),-97.7% (active),-38.1% (active),-69.3% (active),17%
O=C(CCc1nnc(Cn2cnc3nc[nH]c3c2=O)o1)c1nc2ncccc2[nH]1,104%,92%,92.5%,94.6%,101%,105%,104%,94.3%,88.1%,111%
COc1ccc2nc(NC(=O)CSc3nnc4n3S(=O)(=O)c3ccccc3N4C)sc2c1,101%,114%,93.5%,112%,102%,94.7%,95.1%,87.3%,92%,117%
O=C(CSc1nc2ccc([N+](=O)[O-])cc2[nH]1)Nc1cccc(C(F)(F)F)c1,23.5%,11.3%,25.5%,15.2%,16.4%,9.66% (active),-1.54% (active),6.34% (active),26.9%,22.2%
Cc1cccnc1NC(=S)Nc1ncccc1C,104%,103%,96.2%,104%,99.7%,99.9%,101%,100%,107%,111%
COc1ccc(-c2cn(-c3cc(OC)c(OC)c(OC)c3)c(=O)n2C(C)=O)cc1,90.9%,85.4%,88.3%,92.9%,97.6%,105%,94%,84.2%,95.5%,103%
C=CC(=O)NCc1ccc(Nc2nccc(-c3ccc(N4CCCC4)c(C#N)c3)n2)cc1,19.7%,7.08% (active),20.3%,58.6%,38.1%,32.4%,35.7%,33.8%,47.2%,45.5%
CCCCNC(=O)Oc1ccc(/C(=C(/CC)Cc2ccccc2)c2ccc(OCCN3CCCCCC3)cc2)cc1,-29.9% (active),-21% (active),61.2%,45.2%,25.7%,39.8%,13.1%,24%,-93.6% (active),-6.15% (active)
COc1ccc(Cc2cc(-c3ccccc3)nn(Cc3ccccc3)c2=O)cc1OC,28.7%,29.1%,58.3%,46.5%,32.7%,20.8%,-3.54% (active),30.6%,48.4%,59.3%
CCCC(O)Cn1ncc(C(=O)OCC)c1NC(=O)NCc1ccccc1F (stereo not given),105%,81.1%,98.9%,102%,93.8%,93.4%,93.2%,86.3%,93.9%,110%
O=C1/C(=C/c2ccc(F)cc2)COc2ccc(O)cc21,60.7%,48.7%,83.7%,90.4%,60.8%,89.2%,98.5%,85.2%,22.5%,103%
